# JMJD2A Tudor inh: JMJD2A Tudor domain (human) inhibition; 390,000 compounds, 4.4% hits; AlphaScreen JMJD2A-Tudor / H3K4me3 peptide binding; Potency, µM (series often up to 114 µM), for inactives: at the top dose activity change, negative = inhibition, usual class: inhibitors; O75164; AID 504339; also: % is scaled to controls: 0 for no effect and ±100 for the full control effect; nearly all actives have a fitted effect of over 50% in size
# HP1b chromo inh: blocks HP1-beta chromodomain binding to methylated histone tails; 390,000 compounds, 0.56% hits; P83916; Potency, µM (top dose mostly 114 µM), inactives show at the highest dose activity change, negative = inhibition, hits mostly inhibitors; AlphaScreen HP1-beta / biotin-H3K9me3 peptide binding; AID 540317; also: nearly all actives have a fitted effect of over 70% in size
# Target sequence (P83916 whole entry, looked up): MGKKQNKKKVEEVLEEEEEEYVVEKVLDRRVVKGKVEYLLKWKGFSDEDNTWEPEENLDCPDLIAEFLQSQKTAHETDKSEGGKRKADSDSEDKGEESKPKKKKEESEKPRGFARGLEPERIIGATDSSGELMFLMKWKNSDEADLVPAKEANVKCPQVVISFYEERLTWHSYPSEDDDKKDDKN
#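 AlphaScreen: HP1-beta (50 nM) preformed 30 min with biotin-H3(1-18)K9me3 peptide (50 nM) in PBS pH 7.4, 0.01% Tween-20. Compound added for 30 min at RT, then streptavidin donor/nickel chelate acceptor beads (10 ug/mL) for 30 min.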
# L3MBTL1 block: blocks human L3MBTL1 | Q9Y468 | AlphaScreen L3MBTL1–H3K9me1 peptide binding | Potency, µM (series often up to 57.1 µM), without a hit: at the highest dose activity, negative = inhibition, actives largely listed as inhibitors | 230,000 compounds, 0.66% hits; also: % is scaled to controls: 0 for no effect and ±100 for the full control effect; nearly all actives have a fitted effect of over 60% in size
#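 AlphaScreen assay: L3MBTL1 (50 nM final) was preincubated 30 min at room temperature with biotinylated H3(1-15)K9me1 peptide (75 nM final), then 30 min with library compounds; streptavidin donor and nickel chelate acceptor beads (10 ug/mL final) added, 30 min dark.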
# BAZ2B block: BAZ2B (human) inhibition; Potency, µM (series often up to 114 µM), inactives show at the highest dose activity change, negative = inhibition, hits mostly inhibitors; 360,000 compounds, 4.4% hits; Q9UIF8; AlphaScreen BAZ2B-H3K14Ac peptide displacement; AID 504333; also: % is scaled to controls: 0 for no effect and ±100 for the full control effect; nearly all actives have a fitted effect of over 60% in size
#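 Multi-concentration screen (max 110 uM) measuring displacement of acetylated histone H3 peptide from BAZ2B by AlphaScreen, using 50 nM protein, 50 nM peptide and 10 ug/mL streptavidin donor plus Ni-chelate acceptor beads.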
# GLS inh: glutaminase GLS (human) inhibition; O94925; GLS enzymatic activity, qHTS titration; Potency, µM (series often up to 45.5 µM), for the others: top-dose activity change, negative = inhibition, actives largely listed as inhibitors; 410,000 compounds, 0.21% hits; AID 624170; also: % is scaled to controls: 0 for no effect and ±100 for the full control effect
#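 Glutamate formation by hKGA was monitored fluorometrically using coupled glutamate oxidase, HRP and Amplex Red. Substrate was added as 1 mM L-glutamine solution; incubation was 30 min at RT after an initial read.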
# G9a block: inhibitors of human histone lysine methyltransferase G9a. Potency, µM (series often up to 102 µM), for inactives: at the top dose activity, negative = inhibition, most hits filed as inhibitors. Q96KQ7. G9a H3K9 monomethylation, AlphaScreen, 2 h. 350,000 compounds, 8.8% hits. AID 504332; also: % is scaled to controls: 0 for no effect and ±100 for the full control effect; nearly all actives have a fitted effect of over 75% in size
# Target sequence (Q96KQ7 913-1193 limits assumed): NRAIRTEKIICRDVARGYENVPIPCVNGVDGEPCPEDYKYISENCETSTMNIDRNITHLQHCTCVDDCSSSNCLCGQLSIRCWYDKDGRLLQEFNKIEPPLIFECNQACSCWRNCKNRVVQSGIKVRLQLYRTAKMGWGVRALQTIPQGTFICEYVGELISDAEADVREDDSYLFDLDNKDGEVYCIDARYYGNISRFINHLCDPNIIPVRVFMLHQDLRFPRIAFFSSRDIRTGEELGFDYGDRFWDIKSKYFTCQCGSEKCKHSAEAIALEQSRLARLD
#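 Readings reflect AlphaScreen signal from monomethyl-H3K9 antibody detection. HMT at 20 nM; substrate b-H3K9 500 nM; cofactor SAM 20 uM; 2 h RT reaction; compounds tested as titrations in qHTS with 15 min preincubation.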
# * hit, by the source's call; ? = inconclusive; nt = no result given; ! = a repeat was not active; [ ] = remark or other dose. An excerpt weighted towards active compounds, which were near 10% of everything screened. Calls follow the shape of the dose curve; as a rule, active = well fitted curve in the direction sought with a large enough effect; inconclusive = small, poorly fitted or top-dose-only effect, or another doubt; inactive = no such curve, though single readings can be large; an effect the other way counts as inactive or inconclusive. Potency is read from the fitted curve at half-maximal effect.
SMILES,JMJD2A Tudor inh,HP1b chromo inh,L3MBTL1 block,BAZ2B block,GLS inh,G9a block
O=P(O)(O)c1ccccc1OCCOCCOCCOCCOc1ccccc1P(=O)(O)O,-8%,47%,nt,-34%,4%,10µM*
CN(C)c1ccc(/C=C2\C(=O)NC(=O)N(Cc3ccc(F)cc3)C2=O)cc1,-11%,20%,nt,-10%,0%,nt
CC(C)CN1CCC2(CC1)CCN(C(=O)Oc1ccccc1)CC2,nt,nt,nt,nt,nt,-7%[12.7 µM]
Cc1ccc(N2C(=O)NC(=O)/C(=C\C=C\c3ccco3)C2=O)cc1,-24%,14%,nt,-33%,12%,35µM*
CN(C)c1cccc2c(C#N)ccc(N(C)C)c12,?,?,-18%,-19%,-13%,45µM*
CCCCC/C=C\C=C\[C@H](CCCCCCCC(=O)O)OO,nt,nt,nt,nt,nt,7%[59 µM]
CC1Oc2cc3c(-c4c(O)cc(O)c5c(O)c6c(cc45)OC(C)C(C)C6=O)c(O)cc(O)c3c(O)c2C(=O)C1C (stereo not drawn),45µM*,?,2µM*,32µM*,7.9µM*,13µM*
CCCSP(=O)(OCC)SCCC,nt,nt,nt,nt,-1%[99.4 µM],nt
O=C(Nc1ccccc1F)Oc1cccc(OC(=O)Nc2ccccc2F)c1,-1%,43%,0%,-10%,6%,1%
Cc1c(C)c2ccc(OCC(=O)N3CCC[C@@H]3C(=O)O)c(C)c2oc1=O,?,16%,13%,-9%[57.1 µM],0%,nt
CC1=CC(=O)C2=C(C)C[C@@H](O)[C@@H]3[C@@H](OC(=O)[C@H]3C)[C@H]12,nt,nt,nt,nt,nt,23%[21.5 µM]
CCn1ncc(-c2ccnc3cc(C(=O)O)nn23)c1C,25µM*,15%,16µM*,32µM*,3.2µM*,?
C[N+]1(C)C2CCC1CC(OC(=O)c1c[nH]c3ccccc13)C2 (stereo not drawn),50µM*,27%,9%,-31%,-1%,11µM*
COc1ccc(CCNCc2cc(OC)cc(OC)c2)cc1,nt,nt,nt,nt,2%,nt
NC(=O)C(c1ccccc1)(c1ccccc1)[C@@H]1CCN(CCc2ccc3c(c2)CCO3)C1,nt,nt,nt,nt,27%,-35%[12.7 µM]
O=C1C=CC(=O)C(Cl)=C1,nt,nt,nt,nt,nt,0.71µM*
CC(C)CNC(=O)c1c(N)n(Cc2ccco2)c2nc3ccccc3nc12,-7%,50%,nt,21%,-8%,45µM*
O=c1oc(Cl)c(Cl)c2ccccc12,?,-11%,5%,?,28%,6.7µM*
CCOC(=O)[C@]12Cc3cc(Cl)ccc3[C@H]1N(Cc1ccccc1)C(=O)c1ccccc12,-15%,19%,nt,nt,2%,nt
CCCCn1c(-c2nn(C)cc2Cl)n[nH]c1=S,7.9µM*,3%,-9%,-2%[57.1 µM],-10%,13µM*
C/C(=N\NC(=O)c1ccncc1)c1c(O)n(Cc2ccccc2)c(=O)[nH]c1=O,-11%,40%,8%,-16%,-4%,43%[59 µM]
COC(=O)CSC1=NN1c1cc(C)nc(N)n1,-9%,49%,6%,2%,4%,50µM*
O=C(O)c1sccc1Oc1ccc(F)cc1[N+](=O)[O-],-20%,21%,nt,?,2%,35µM*
Cc1ccc(S(=O)(=O)N(CC(=O)NCCSc2ccc(Cl)cc2)c2ccccc2C)cc1,2%,52%,nt,-17%,-9%,14%[59 µM]
CC1(C)CC(=O)C(C=NCCN2CCN(C(=O)Cc3ccc(F)cc3)CC2)=C(O)C1,-7%,56%,-2%,7%,-2%,35µM*
SMILES,JMJD2A Tudor inh,HP1b chromo inh,L3MBTL1 block,BAZ2B block,GLS inh,G9a block
COc1ccc(-c2c3c(=O)n(C)c(=O)n(C)c3c3n2-c2ccccc2NC3c2ccccc2OC)cc1 (stereo not drawn),-13%,28%,nt,-5%,2%,?
CC[C@H](C)C(=O)O[C@@H]1[C@H](O)[C@@H]2[C@H](CN3C[C@@H](C)CC[C@@H]3[C@@]2(C)O)[C@@H]2C[C@@]34O[C@@]5(O)[C@@H](OC(=O)[C@](C)(O)CC)CC[C@@]3(C)[C@H]5[C@H](OC(C)=O)[C@@H](OC(C)=O)[C@H]4[C@]12O,nt,nt,nt,nt,nt,26%[21.5 µM]
CC(=O)OCC1=C(C(=O)[O-])N2C(=O)[C@@H](NC(=O)CCC[C@@H](N)C(=O)[O-])[C@H]2SC1.[Zn+2],nt,nt,nt,nt,nt,14%[12.7 µM]
COc1ccc(Nc2c(-c3cc(Br)ccc3O)nc3ncccn23)cc1OC,20µM*,?,nt,14µM*,2%,10µM*
O=c1[nH]c(=S)[nH]c(O)c1C(c1ccccn1)c1c(O)[nH]c(=S)[nH]c1=O,?,18%,-8%,20µM*,1%,5µM*
C[C@@H]1CN([C@H](C)CO)C(=O)CCCn2nncc2CO[C@@H]1CN(C)C(=O)Nc1ccc(N2CCCCC2)cc1,nt,nt,nt,nt,5%,nt
Cc1ccc(NC(=O)Nc2ccc3nc(N4CCN(C)CC4)cc(C)c3c2)cc1F,-14%,41%,nt,3%[57.1 µM],13%,-31%[59 µM]
O=C1NC(=O)N(Cc2ccccc2Cl)C(=O)/C1=C/c1cccs1,-14%,35%,nt,nt,12%,11µM*
O=C(CN1CCOCC1)c1ccc2cc[nH]c2c1,-30%,28%,10%,4%,-7%,32µM*
Cn1cnc(CCN)c1,14µM*,17%,nt,nt,3%,7.9µM*!
C[C@H](CO)N1C[C@H](C)[C@@H](CN(C)Cc2ccc(-c3ccccc3)cc2)Oc2c(NC(=O)c3ccncc3)cccc2C1=O,?,3%,-5%,nt,-1%,nt
O=c1[nH]c(O)c(N=Nc2cc([N+](=O)[O-])ccc2O)c(=O)[nH]1,89µM*,?,-19%,50µM*,29%,45µM*
Cc1cc(C=C2C(=O)N(C)C(=S)N(C)C2=O)c(C)n1C1CCCCC1,-36%,7%,-14%,?,-2%,35µM*
CC1(c2ccc(Cl)cc2Cl)OCC(Cn2cncn2)O1 (stereo not drawn),-15%,-2%,1%,71µM*,2%,?
N#CC(C#N)=NNc1ccc(S(N)(=O)=O)cc1,-19%[11.4 µM],35µM*,nt,?,56%,-1%[12.7 µM]
CN1C(=O)N(C)C(=O)C2(Cc3cc(N)ccc3N3CCN(c4ccccc4F)CC32)C1=O (stereo not drawn),nt,nt,?,50µM*,nt,28µM*
NNC(=O)CP(=O)(c1ccccc1)c1ccccc1,-14%,66%,-5%,6%,17%,1%[59 µM]
c1cc2c(cc1CN1CCNCC1)OCO2,-12%,23%,nt,-13%,1%,-27%
Cc1cc(C=C2C(=O)NC(=O)NC2=O)c(C)n1-c1cccnc1,-25%,10%,nt,-2%,12%,-13%[12.7 µM]
